Compound activity deposited in PubChem by National Center for Advancing Translational Sciences (NCATS).
Compounds with a hit are over-represented: about 10% of the library has one in this group of screens.
SARS PLP yeast – SARS-CoV PLP inhibition in yeast; actives 0.19% (n = 330,000); Potency, µM (highest dose often 32.9 µM), inactives show top-dose activity, positive = growth rescue, most hits filed as activators; S. cerevisiae expressing SARS-CoV PLpro, growth rescue; also: 0% is about no effect; nearly all actives have a fitted effect of over 55% in size
Pf growth 96h – P. falciparum growth inhibition at 96 hours | P. falciparum luciferase reporter growth, 96 h | Potency, µM (titrated, usually from 28.7 µM), inactives show top-dose activity change, negative = inhibition, actives largely listed as inhibitors | actives 6.9% (n = 320,000) | AID 504834; active = well fitted inhibition curve with a large enough effect; inconclusive = small, poorly fitted or top-dose-only effect, or another doubt; inactive = no such curve, though single readings can be large or run the other way; also: % is scaled to controls: 0 for no effect and ±100 for the full control effect
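96 h incubation, 37 C, 5% CO2, of luciferase-reporter P. falciparum-infected RBCs (2% hematocrit, 0.05% parasitemia final) with test compounds; endpoint luminescence.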
NS1 inh – blocks influenza NS1 protein function; Potency, µM (doses to about 46.1 µM), inactives show at the top dose activity, positive = more growth; actives 0.4% (n = 270,000); AID 2326; also: actives are rising curves; nearly all actives have a fitted effect of over 50% in size
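In this qHTS, NS1 from influenza A is expressed in budding yeast, where it slows growth. Cells are switched from glucose to 2% galactose medium (pH 6.0, -URA), treated with compound, and growth recovery is read at OD600.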
Pf growth 48h – inhibits P. falciparum growth in the first generation, 48 h; P. falciparum luciferase growth in erythrocytes, 48 h; Potency, µM (doses to about 28.7 µM), for the others: at the highest dose activity change, negative = inhibition, hits mostly inhibitors; actives 5.9% (n = 310,000); AID 504832; active = well fitted inhibition curve with a large enough effect; inconclusive = small, poorly fitted or top-dose-only effect, or another doubt; inactive = no such curve, though single readings can be large or run the other way; also: % is scaled to controls: 0 for no effect and ±100 for the full control effect
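Here the parasites carry a stable luciferase gene and grow inside erythrocytes in Albumax-based RPMI medium with compound for one erythrocytic cycle. Activity is scored as loss of luminescent signal.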
Active calls of the source: *. Unless noted, calls follow the shape of the full dose curve. Potency is read from the fitted curve at half-maximal effect.

What do the screens show for `CC(=O)N=c1c(C#N)cc2c(=O)n3ccccc3nc2n1CCCOC(C)C`?
SARS PLP yeast: 0.1%; Pf growth 96h: 0.0%; NS1 inh: 6.7%; Pf growth 48h: 2.8%

Results for O=C(Nc1ccccc1)c1ccc(N2CCN(c3ccccc3)CC2)c(S(=O)(=O)N2CCOCC2)c1 ?
SARS PLP yeast: -2.5%; Pf growth 96h: 4.15µM*; NS1 inh: 20.0%

How did CC(=O)N1CCc2cc(S(=O)(=O)NCCC(=O)NC3CCCc4ccccc43)ccc21 (stereo unspecified) do in these assays?
SARS PLP yeast: 0.1%; Pf growth 96h: 36.5%; NS1 inh: 7.8%; Pf growth 48h: 11.7µM*

What do the screens show for `COCc1cc(C)nc(NC2CCCCC2)c1C#N`?
SARS PLP yeast: -5.4%; Pf growth 96h: -26.9%; NS1 inh: 5.2%; Pf growth 48h: 3.7µM*

What do the screens show for `COc1ccccc1C(=O)NC(=O)COC(=O)c1ccc([N+](=O)[O-])cc1Cl`?
Pf growth 96h: 96.7%; Pf growth 48h: 5.2%

Results for O=C(NCc1ccccc1)c1ccc2c(=O)n(CC3CCCO3)c(=S)[nH]c2c1 (stereo unspecified) ?
SARS PLP yeast: -4.4%; Pf growth 96h: 0.4%; NS1 inh: 12.7%; Pf growth 48h: -17.5%

Results for CS(=O)(=O)c1nc(S(=O)(=O)c2ccc(Cl)cc2)c(N2CCC3(CC2)OCCO3)s1 ?
SARS PLP yeast: -3.2%; Pf growth 96h: 2.94µM*; NS1 inh: -12.3%; Pf growth 48h: -13.1%

Results for COc1ccccc1/C=C/CN1CCC(Oc2ccc(C(=O)N3CCCCC3)cc2)CC1 ?
SARS PLP yeast: 25.0%; Pf growth 96h: 15.5%; NS1 inh: -11.9%; Pf growth 48h: 7.38µM*

How did Cc1ccc2nc(N/N=C\c3cccc(C)n3)cc(C)c2c1 do in these assays?
NS1 inh: -10.4%

What do the screens show for `COc1ccc(C(C[N+](=O)[O-])c2c(C)[nH]c3ccccc23)cc1OC` (stereo unspecified)?
SARS PLP yeast: -14.5%; Pf growth 96h: inconclusive; NS1 inh: -7.5%; Pf growth 48h: 2.08µM*

Results for [O-][N+]1=C(c2cccs2)CN(O)C1 ?
SARS PLP yeast: 9.7%; Pf growth 96h: 1.65µM*; NS1 inh: 4.9%; Pf growth 48h: -1.2%

What do the screens show for `Cn1c(=O)c2c(nc(N3CCCCC3)n2CC(O)COc2ccccc2)n(C)c1=O` (stereo unspecified)?
SARS PLP yeast: 9.4%; Pf growth 96h: inconclusive; NS1 inh: -1.8%; Pf growth 48h: 0.0%

How did CCOC(=O)c1cc2c(=O)n3ccccc3nc2n(CCCOC)c1=NC(C)=O do in these assays?
SARS PLP yeast: -1.1%; Pf growth 96h: 10.4µM*; NS1 inh: -5.8%; Pf growth 48h: -12.6%

How did CCOC(=O)CP(=O)(c1ccccc1)c1ccccc1 do in these assays?
SARS PLP yeast: -4.2%; Pf growth 96h: 1.3%; NS1 inh: 5.1%

How did Cc1ccc(NC(=O)CSCC(=O)N(C)Cc2ccc(Cl)c(Cl)c2)cc1 do in these assays?
SARS PLP yeast: -8.2%; Pf growth 96h: inconclusive; Pf growth 48h: inconclusive

Results for CCOc1ccc(CCNC(=O)CS(=O)Cc2nc(-c3ccc(OC)cc3)oc2C)cc1OCC (stereo unspecified) ?
SARS PLP yeast: inconclusive; Pf growth 96h: -6.6%; NS1 inh: 15.6%; Pf growth 48h: -7.1%

How did COc1cccc(C(=O)Nc2nc(-c3ccc(S(=O)(=O)N4CCOCC4)cc3)cs2)c1 do in these assays?
SARS PLP yeast: inconclusive; Pf growth 96h: 2.3%; NS1 inh: -2.5%; Pf growth 48h: 11.7µM*

How did C=CCNc1nc(C(=O)OCC(=O)c2ccc(Cl)cc2)cs1 do in these assays?
SARS PLP yeast: -0.8%; Pf growth 96h: 9.4%; Pf growth 48h: -28.2%

Results for O=C(NCC(c1cccs1)N1CCOCC1)c1ccccc1NS(=O)(=O)c1ccc(Cl)c([N+](=O)[O-])c1 (stereo unspecified) ?
SARS PLP yeast: -5.9%; Pf growth 96h: 8.28µM*; NS1 inh: -12.7%; Pf growth 48h: inconclusive

How did CCCSc1ccc([C@@H]2[C@H]3C(=O)N(CC)C(=O)[C@H]3[C@]3(C(=O)OC)CCCN23)cc1OC do in these assays?
SARS PLP yeast: 6.2%; Pf growth 96h: inconclusive; Pf growth 48h: inconclusive

Results for CCc1nnc2c(N(C)S(=O)(=O)c3ccc(C)cc3)nc3ccccc3n12 ?
SARS PLP yeast: -0.5%; Pf growth 96h: 8.0%; NS1 inh: 11.7%; Pf growth 48h: -1.2%
